Molecules are shown by their SMILES. The campaign covered roughly 190,000 compounds. About 1,300 (0.68%) were called active. For the sample, actives were picked, then their nearest neighbours and some compounds at random. Values without a mark were called inactive. No stated cut-off is given here; in the data, active means inhibition above about 50%; inactive means the rest.

Sequence of Mannose-6-phosphate isomerase (Homo sapiens) (P34949 whole entry, looked up): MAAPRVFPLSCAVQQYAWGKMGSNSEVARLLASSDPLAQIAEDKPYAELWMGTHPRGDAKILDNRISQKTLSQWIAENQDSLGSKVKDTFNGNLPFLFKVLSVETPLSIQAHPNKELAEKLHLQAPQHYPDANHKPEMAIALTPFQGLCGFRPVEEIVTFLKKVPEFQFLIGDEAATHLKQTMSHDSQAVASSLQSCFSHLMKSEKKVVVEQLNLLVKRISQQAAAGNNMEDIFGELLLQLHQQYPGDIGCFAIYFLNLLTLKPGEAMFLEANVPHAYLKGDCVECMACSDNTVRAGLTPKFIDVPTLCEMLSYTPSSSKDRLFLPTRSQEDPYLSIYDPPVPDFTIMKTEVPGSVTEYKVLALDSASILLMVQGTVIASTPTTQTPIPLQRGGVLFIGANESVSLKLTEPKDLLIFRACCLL

The assay has as its target Mannose-6-phosphate isomerase (Homo sapiens) (UniProt P34949). Put plainly: human PMI inhibitors, high substrate, primary screen, biochemical, fluorescence intensity, high mannose 6-phosphate (AID 1220). The following applies: recombinant PMI enzyme, coupled fluorescence intensity; at 20 µM; hits give high values.
`Cc1nc2cc(N)ccc2n1-c1ccccc1`: the inhibition (usually the change of the read-out against control, counted positive when it falls) was 21.5%.
To `CCCCn1c2nc3ccccc3nc2c2c(=O)n(CCC(C)C)cnc21` belongs -12.9%; to `COc1cc(/C=C2\CCc3ccccc3C2=O)cc(OC)c1OC`, 23.9%.
For `CN(C(=O)c1ccccc1)c1ccc(OCC(=O)NC2CCS(=O)(=O)C2)cc1` (stereo not given), the inhibition was 11.6%.
To `COc1ccc(S(=O)(=O)Nc2cc(Sc3ncn[nH]3)c(O)c3ccccc23)cc1` belongs 72.4% (active); to `CC1CCCCN1CCNC(=O)Cn1nc(-c2ccccc2)ccc1=O` (stereo not given), -4.4%; to `COc1cccc(CNc2ccc(S(N)(=O)=O)cc2)c1OC`, -2.8%.
To `CCCC(=O)NC1=C(C#N)C2(CCCCC2)Cc2ccccc21` belongs -7.8%; to `CN1CC=C2C(C#N)=C(N)C(C#N)(C#N)C(CCc3ccccc3)C2C1` (stereo not given), 17.3%.
Regarding `CCCCc1nnc(NC(=O)C2CCCO2)s1` (stereo not given), the inhibition is 4.7%.
With `O=C(O)[C@@H]1[C@@H]2C[C@@H]2CN1c1ncccc1[N+](=O)[O-]`, the inhibition is 65.1% (active).
Take `COc1cc([N+](=O)[O-])cc2sc(NC(=O)C(C)(C)C)nc12`: the inhibition was 17%.
To `O=C(CN1CCN(c2ccc(O)cc2)CC1)Nc1cc(S(=O)(=O)N2CCCC2)ccc1Cl` belongs 45.4%.
To `O=C(O/N=C1\CCCc2ccccc21)c1cccc(Cl)c1` belongs 7.1%; to `CC1CCCN(C(=S)SCC(=O)O)C1` (stereo not given), 0.2%; to `CCC(NC(C)C)C(O)c1ccc(O)c2[nH]c(=O)ccc12` (stereo not given), 11.5%.
In the case of `Oc1ccc(/C=N\Nc2cc(N3CCOCC3)nc(N3CCOCC3)n2)c(O)c1`, the inhibition is 61.1% (active).
On to `Cc1nc2nc(SCC(=O)N3CCOCC3)nn2c(C)c1Cc1c(F)cccc1Cl`, for which the inhibition was 18.6%.
To `C#Cc1ccc([C@@H]2C=C(C(=O)NCc3ccccc3)O[C@H](OCc3ccc(CO)cc3)C2)cc1` belongs 50.8% (active).
The result for `COC(=O)c1cc(COc2ccc3oc(C)c(C(=O)OC(C)C)c3c2)c(C)o1` reads -0.3%; that for `COc1ccc(C(=O)N(CN2CCCC2=O)c2ccccc2OC)cc1OC`, 18.2%; that for `CCCNS(=O)(=O)c1ccc(CCC(=O)Nc2ccc3c(c2)OCO3)cc1`, 10.1%.
In the case of `CCC12CN3CC(CC)(CN(C1)C3c1c(O)ccc3ccccc13)C2=O` (stereo not given), the inhibition is 27.9%.
With `N#CCCCN1C(=O)C(=C(C#N)C#N)c2ccccc21`, the inhibition was 59.5% (active).
Take `O=C(Oc1c(Cl)cc(Cl)c2cccnc12)c1cccs1`: the inhibition was 1.8%.
Consider `CCCCNC(=O)c1onc(CSc2ccccc2F)c1C(=O)O`, for which the inhibition is -0.1%.
On to `COc1ccc(C(=O)/C=C(\C)Nc2ccc3c(c2)OCO3)cc1`, for which the inhibition was 33.7%.
Take `CCOC(=O)c1c(C)oc2c1C(=O)c1ccccc1C2=O`: the inhibition is -16.2%.
Regarding `CC(CCc1ccccc1)NC(=O)CN1CCN(c2ccccc2)CC1` (stereo not given), the inhibition was 8.2%.
As to `CN(C)S(=O)(=O)c1ccc(Cl)c(NC(=O)CSc2nc3ccccc3c(=O)n2CCCN2CCOCC2)c1`, the inhibition was 4.7%.
To `Cc1onc(-c2ccccc2)c1C(=O)Oc1cccnc1` belongs -0.5%; to `Cc1nnc(NC(=O)CSc2nccn2C)s1`, -2.9%; to `COc1ccc(CN=CC2=C(O)CNC2=O)cc1OC`, -8.2%.
`Cn1c(=O)c2c(-c3ccc(C(C)(C)C)cc3)n(N3CCOCC3)cc2n(C)c1=O`: the inhibition is -3.7%.
The result for `COC(=O)c1nn(-c2ccc(C)cc2)ccc1=O` reads -2.7%; that for `COc1cc(C(=O)ON=C2C(C)=CC(=O)C=C2C)cc(OC)c1OC`, 71.8% (active).
On to `Cc1ccc(N2C(=O)c3cccc(Oc4ccc(Cl)cc4)c3C2=O)c(C)c1`, for which the inhibition is 50.4% (active).
Turning to `Fc1ccc2nc(N3CCOCC3)sc2c1`, the inhibition is -5.9%.
Take `O=C(CN1CCN(C(=O)N2CCCCC2)CC1)Nc1ccc(F)cc1`: the inhibition is 6.5%.
To `O=C1C(=C(O)c2ccccc2)C(=O)c2ccccc21` belongs -47.9%; to `COc1cc(N=c2ssnc2Cl)cc(OC)c1OC`, 47.1%.
With `O=C(Cc1ccccc1)N/N=C/c1cccs1`, the inhibition is 4.5%.
`CCCn1nnc(NC(=O)c2ccc(OCC)c(Cl)c2)n1`: the inhibition is 2%.
To `O=C(O)Cn1c2c(c3ccccc31)CCCC2` belongs 58.5% (active); to `Cc1cc(F)ccc1NCc1cc2c(cc1[N+](=O)[O-])OCO2`, 37.6%.
To `Cc1ccc(N/N=C/c2c(C)c(C#N)c(=O)n(C)c2O)cc1C` belongs 23.3%; to `O=C(NCC1CCCO1)C(c1ccc(F)cc1)N(CC1CCCO1)C(=O)c1ccc(-c2ccccc2)[nH]1` (stereo not given), -8.3%; to `CCOC(=O)/C(=N\O)C1=NC(C)(C)Cc2ccccc21`, -11.3%.
The result for `O=C1/C(=C\c2ccco2)CCC/C1=C\c1ccco1` reads -57.2%.
`O=C1C2C3C=CC(CC3)C2C(=O)N1/N=C/c1c(O)ccc2ccccc12` (stereo not given): the inhibition is 70.3% (active).
As to `CCN(CC)S(=O)(=O)c1cccc(NC(=O)COC(=O)c2cc(=O)c3ccccc3o2)c1`, the inhibition is 9.7%.
The result for `O=C(Nc1cccn(Cc2c(F)cccc2Cl)c1=O)NC1CCCCC1` reads 17.3%.
To `Cc1nn(-c2ccccc2)c2[nH]c(=O)c(CNCc3ccc4c(c3)OCO4)cc12` belongs 2.9%.
Regarding `O=C(Cc1ccccc1F)Nc1cccc2cccnc12`, the inhibition is -1.1%.
The result for `COc1cc(NC(=O)CCNC(=O)Cn2cnc3ccccc3c2=O)cc(OC)c1OC` reads 10.9%; that for `C=CCn1c(O)c(CN2CCOCC2)c(C)c(C#N)c1=O`, 56.6% (active).
The result for `C/C(CC(=O)Nc1ccccn1)=N\NC(=O)C(=O)Nc1ccccc1C` reads 13%.
The result for `CCOC(=O)c1cnn(-c2ccccc2)c1NC(=O)CCl` reads -1.3%; that for `C/C(=N\NC(=O)CN(c1ccccc1)S(=O)(=O)c1ccccc1[N+](=O)[O-])C(C)(C)C`, 8.8%; that for `COc1cccc(C=Nc2ccc(C)c(F)c2)c1O`, 15.7%.
As to `CCn1c(SCC(=O)NCc2ccccc2)nc2c(c1=O)SC(C)C2` (stereo not given), the inhibition is 2.5%.
Consider `O=C(NNC(=O)C1CC(c2cccnc2)=NO1)Nc1ccccc1F` (stereo not given), for which the inhibition was -6.2%.
To `Cc1ccc(Cl)cc1NC(=O)C1CCCN(S(=O)(=O)c2c(C)noc2C)C1` (stereo not given) belongs 50.2% (active).
For `O=C(O)c1cccc(N2C(=O)/C(=C/c3ccc(SCc4ccc(Cl)cc4)o3)SC2=S)c1`, the inhibition was 67.9% (active).
The result for `Cc1ccccc1C(=O)NNC(=O)C12CC3CC(CC(C3)C1)C2` reads 7%.
To `COCCCNc1ncnc2c1[nH]c1ccccc12` belongs 16.1%.
Turning to `Cc1ccccc1-c1nsc(SCC(=O)Nc2ccc3c(c2)OCO3)n1`, the inhibition is 14.2%.
In the case of `COc1ccc(N(Cc2cc3cc(OC)ccc3[nH]c2=O)C(=O)C2CCCO2)cc1` (stereo not given), the inhibition is 7.7%.
For `CCN1C(c2ccccc2)=C(c2ccccc2)S/C1=C/C=C1\SC(=S)N(C)C1=O`, the inhibition was 54.4% (active).
Regarding `CC(C(=O)NC1CCCC1)N(Cc1ccco1)C(=O)c1snc(C(=O)NC2CCCC2)c1N` (stereo not given), the inhibition was 4%.
The result for `CCOC(=O)N1CCN(C(=O)C2CCN(CC3CCCCC3)CC2)CC1` reads -10.5%.
The result for `COCCn1nnnc1C(C(C)C)N1CCSCC1` (stereo not given) reads -8%; that for `CC[C@H](C)C(C(=O)N1CCN(C(=O)OC(C)(C)C)CC1)n1cc(C(Cc2ccc(O)cc2)NC(=O)OC(C)(C)C)nn1` (stereo not given in full), 6.3%; that for `CCN1CCN(C2=CC3=CC(=C(C#N)C#N)CCC3CC2)CC1` (stereo not given), 59.6% (active).
The result for `Oc1ccc(/C=N/Nc2cc(N3CCCC3)nc(N3CCCC3)n2)cc1` reads 58.7% (active); that for `O=C(c1cccc(F)c1)N1CCN(c2ccc([N+](=O)[O-])c3cccnc23)CC1`, 62.3% (active).
`O=C(N1CCOCC1)N(CCN1CCOCC1)Cc1cccc2ccccc12`: the inhibition was 6.2%.
Consider `CC(C)Cn1[nH]c2c3c(ccc2c1=O)C(=O)c1ccccc1C3=O`, for which the inhibition was 60.3% (active).
To `C=CCc1cccc(/C=N/NC(=O)CNc2ccccc2OC)c1O` belongs -20.8%; to `CCOC(=O)C1CCN(c2cc(=O)n(-c3ccccc3Cl)c(=O)[nH]2)CC1`, -1.4%.
Consider `CCOC(=O)N1CCC(N2Cc3cccc(C(=O)Nc4ccc(F)cc4)c3C2=O)CC1`, for which the inhibition was -3.9%.
As for `CCCCOC(=O)c1ccc(NC(=S)NC(=O)c2c(Cl)cnn2CC)cc1`, the inhibition was 17.1%.
The result for `CCOC(=O)c1c(C)[nH]c2cc(Br)c(O)cc12` reads 2.1%; that for `O=c1c2ccccc2sn1-c1ccccc1`, 62.8% (active).
Turning to `Cc1ccc(OCCOCCn2cnc3ccccc3c2=O)c([N+](=O)[O-])c1`, the inhibition was 52.1% (active).
To `Cc1cc(N2CCCC2=O)c(N)cc1N` belongs 4.5%; to `O=c1[nH]ccc2c([N+](=O)[O-])cccc12`, 55.2% (active); to `Cc1cccc(N=C2NC(=O)c3cc([N+](=O)[O-])ccc32)c1`, 0.2%.
To `COc1ccc(N(CC(=O)NCc2ccccc2OC)S(=O)(=O)c2ccccc2[N+](=O)[O-])c(OC)c1` belongs -1.5%; to `COc1ccc2cc(/C=N/NC(=O)CN(c3ccccc3)S(=O)(=O)c3ccccc3)c(Cl)nc2c1`, 5.6%; to `CCOC(=O)N1CCC(NC(=O)c2ccc3c(c2)N(Cc2ccc(C)cc2)CCS3)CC1`, 24.9%.
Take `CCN(c1ccccc1)S(=O)(=O)c1ccc(Cl)c(NC(=O)COC(=O)C2CC2C)c1` (stereo not given): the inhibition was 6.5%.
To `O=C(Nc1nc2ccccc2n1CCN1CCCCC1)c1ccc(Cl)cc1` belongs -11.3%; to `Cc1ccc(N2CSC3=C(C#N)C(c4cccs4)CC(=O)N3C2)cc1` (stereo not given), -74.9%; to `CN(C)CCCN1C(=O)c2cccc3c([N+](=O)[O-])ccc(c23)C1=O`, 29.6%.
